High-throughput results deposited in PubChem BioAssay by several laboratories.
MRP reversal: MRP-mediated drug resistance reversal; 85,000 tested, 0.04% active; H69AR cells + 2 uM doxorubicin, CellTiter-Glo, 72 h; differential viability (reversal), % at 10 µM;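 active = viability drop by adding the cancer drug above about 55%, with treated viability meeting a 40% cutoff, limit read from the data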;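 also: viability without doxorubicin minus viability with 2 µM doxorubicin for each compound; larger differential means the compound sensitizes cells more to doxorubicin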
Candida biofilm: kills Candida albicans biofilms; 85,000 tested, 0.14% active; inhibition, % at 6 µM; AID 834; C. albicans biofilm + clotrimazole, Alamar Blue;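 active = inhibition above 20%; inactive = inhibition below 20%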;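 also: preformed 24 hr biofilms exposed to compound for 48 hr; 0% = biofilm without compound and 100% = blank killed by clotrimazole plus chlorhexidine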
MRP-1 activ: activates MRP-1; 140,000 tested, 0.61% active; H69AR cells + doxorubicin, viability rescue, CellTiter-Glo; viability increase, % at 10 µM;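 active = viability gain under doxorubicin at or above a set limit, the compound median plus 3 SD, cut at about 4.7% in these data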;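 also: MRP-1 overexpressing cells given doxorubicin 25 µM after compound pretreatment; 18-22 h compound pretreatment then 72 h with doxorubicin before readout; 0% = doxorubicin-only wells and 100% = vehicle-treated cells without doxorubicin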
sdo1 growth: compounds rescuing growth of sdo1-depleted yeast, bone marrow failure model. AID 817. z-score at 10 µM. S. cerevisiae sdo1-depleted JHY4D growth rescue, OD600 30 h; stronger effect = higher value; pdr5 snq2 efflux-pump mutant strain. 140,000 tested, 0.21% active;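 active = z-score above 3 at both the 24 hr and the 30 hr optical density reads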;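 also: z-score against mean and SD of all compound wells on the same plate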
The depositor's hits bear a star; nt = not tested or not shown. In the library only some 0.98% were active in any assay of this set; here they are far more common.

SMILES	MRP reversal	Candida biofilm	MRP-1 activ	sdo1 growth
COc1cc(/C=N/NC(=O)C23CC4CC(CC(C4)C2)C3)cc(Br)c1O	nt	nt	14*	0.2
COC(=O)c1cc(C#N)c(N(C)Cc2ccccc2)nc1C	14	-1	0	-1.8
Cc1nnc2sc(-c3ccncc3)nn12	25	1	17*	-1.2
COC(=O)C1=C(C)N=C2SCCC(=O)N2C1c1ccc(C(=O)OC)cc1 (centres undefined)	14	4	-3	0.63
O=C(CCCCl)NC1=NN(c2ccccc2)C(=O)C1	nt	nt	7.3*	0.81
CC[C@@H](C(=O)n1nc(C)cc1C)[C@H](NS(=O)(=O)c1ccc(C)cc1)c1ccccc1	nt	nt	-2	-1.4
c1ccc(OCCSc2nc3ccccc3[nH]2)cc1	27	5	5.3*	-0.09
COc1ccc(NC(=O)CC2C(=O)N(c3ccc(Cl)cc3)C(=S)N2NC(=O)c2cccc(F)c2)cc1 (centres undefined)	nt	nt	5.1*	1.7
Cc1c(N2C(=O)/C(=C/c3ccccc3)SC2=S)c(=O)n(-c2ccccc2)n1C	nt	nt	8.0*	-0.46
CC1CCCC(NC(=S)NC(=O)c2ccccc2Br)C1C (centres undefined)	nt	nt	-2	-0.42
COC(=O)C1=C(C)NC(C)=C(C(=O)OC)C1c1ccccc1OCc1c(C)no[n+]1[O-]	6	4	9.0*	0.49
CCc1nnc(NC(=O)CCC(=O)N2CCN(Cc3ccc(Cl)cc3)CC2)s1	-10	7	6.3*	-0.09
CCOC(=O)c1cc(-c2ccccc2)sc1NC(=O)C(C)Sc1nnc(C)s1 (centres undefined)	nt	nt	9.2*	-0.65
COc1ccc(NC(=O)CC2C(=O)N(c3ccc(F)cc3)C(=S)N2NC(=O)c2ccc(Cl)cc2)cc1 (centres undefined)	nt	nt	4.8*	-0.26
C=CCOc1ccc(C=Nc2ccc(Cl)cc2)c(O)c1	nt	nt	-1	-0.75
CC(Sc1nncn1C)C(=O)Nc1ccc(Cl)cn1 (centres undefined)	nt	nt	4.9*	1
CN(Cc1cc(=O)n2ccsc2n1)c1ccccc1	nt	nt	1	0.14
CC(C)C(=O)N1CCN(c2ccccc2NC(=O)c2cccc(Cl)c2)CC1	78*	-2	-3	1.9
CCCCc1ccc(NC(=O)c2c(C)noc2C)cc1	22	8	8.7*	-0.83
COc1ncnc2c1oc1nc(CC(C)C)c3c(c12)CCCC3	-3	8	7.2*	-1.6
C/C(=N\NC(=O)C(N)=O)c1ccc(Br)cc1	nt	nt	-3	0.38
CCOP(=O)(OCC)C(NC(=O)Nc1ccc(Cl)cc1)C(=O)N(CC)CC (centres undefined)	nt	nt	8.9*	0.15
COc1ccc(CNC(=O)CSc2nnc3c(Cl)cc(C(F)(F)F)cn23)cc1OC	nt	nt	0	1.3
COC(=O)[C@H](Cc1ccccc1)NC(=O)O[C@H]1C(=O)c2ccc(OC)cc2O[C@@H]1c1ccc2c(c1)OCO2	nt	nt	-1	-1.4
Cc1ccc(C)c(N2CCN(C(=O)Cc3ccc(-n4c(=O)[nH]c5ccsc5c4=O)cc3)CC2)c1	nt	nt	9.6*	0.84
SMILES	MRP reversal	Candida biofilm	MRP-1 activ	sdo1 growth
Cc1c(C(N)=O)sc(N)c1C(=O)OC(C)C	-4	3	-2	1.9
O=C(NCCc1ccc2c(c1)OCCO2)c1cc(F)cc(F)c1	nt	nt	4.7*	1.8
Cc1ccc(/C=C2\SC(=S)N(c3c(C)n(C)n(-c4ccccc4)c3=O)C2=O)cc1	nt	nt	7.6*	-0.32
N#C/C(=C\c1ccc(F)cc1)c1n[nH]c(Cn2cncn2)n1	-22	11	-3	-0.04
O=C(Cn1ncc2c(=O)oc3ccccc3c21)N1CCc2ccccc2C1	-24	22*	-1	-0.59
OC(CN1c2ccccc2Sc2ccccc21)Cn1nnc2ccccc21 (centres undefined)	-29	-3	-5	-0.79
N#C/C(=N/Nc1ccccc1F)C(=N)N1CCOCC1	nt	nt	8.1*	-0.28
O=C(C[n+]1ccc(-c2nnc3n2CCC3)cc1)c1ccc(Cl)c(Cl)c1	nt	nt	3	0.95
CCOC(=O)c1c(C)nc2c(c1-c1ccc(Cl)cc1)C(=O)CC(C)(C)C2	nt	nt	-1	-1.1
Cc1nc(NC(=O)c2cc3c(C)nn(-c4ccccc4)c3s2)sc1C(=O)Nc1ccccc1	nt	nt	-4	-0.46
CC(/C=N/NC(=O)c1nn(C)c(C)c1Br)=C\c1ccccc1	nt	nt	7.7*	-0.27
COc1ccc(CSC2=NCCN2)cc1Cl	5	4	9.7*	-0.64
O=C(CSc1ncn[nH]1)c1ccc2c(c1)OCCO2	3	8	0	0.8
CCOC(=O)c1ccc(Oc2nc(N(C)C)nc(N(C)C)n2)cc1	14	6	3	-0.98
O=C(CSc1ncn[nH]1)NCCC(c1ccccc1)c1ccccc1	3	9	9.8*	-0.93
Cc1[nH]ccc(=O)c1OC1OC(CO)C(O)C(O)C1O (centres undefined)	nt	nt	-1	0.06
Cn1c(=O)c2c(nc(N3CCCCCC3)n2Cc2cccc3ccccc23)n(C)c1=O	64*	1	-6	-2.1
O=C1CNC(=S)N1c1nc(-c2ccccc2)cs1	nt	nt	4.8*	0.35
O=C(CSc1cn(CCNC(=O)c2cccs2)c2ccccc12)NC1CCCCC1	-3	6	-2	-0.98
COc1ccc(OC)c(-c2nnc(NC(=O)C(C)Sc3nncn3C)s2)c1 (centres undefined)	9	23*	-4	0.46
Nc1ccc(CC2SC(=O)NC2=O)cc1 (centres undefined)	13	-4	9.4*	1.1
Cc1nn(Cc2c(F)c(F)c(F)c(F)c2F)c(C)c1NC(=O)c1ccc(COc2ccccc2Cl)o1	nt	nt	2	-1.6
Cc1cccc(N2CCN(C(=O)Cc3ccc(Br)cc3)CC2)c1C	3	3	7.9*	-1.3
O=C(NCc1ccco1)c1ccc(COc2cc(Cl)ccc2Cl)cc1	nt	nt	2	-0.14
COc1ccc(C(=O)NCc2ccc3c(c2)OCO3)cc1S(=O)(=O)N(C)Cc1ccccc1	nt	nt	7.3*	-0.69
SMILES	MRP reversal	Candida biofilm	MRP-1 activ	sdo1 growth
O=C(Cn1nnc2ccccc2c1=O)NCCc1ccc(F)cc1	nt	nt	0	1.2
CC1=C(C(=O)Nc2cc(C)ccc2C)C(c2cccs2)NC(=S)N1 (centres undefined)	nt	nt	-2	0.42
CCn1cc(C(=O)O)c(=O)c2cc(F)c(N3CCNCC3)cc21	-9	22*	1	1.3
O=C1[C@@H]2[C@H](Cc3ccc(O)cc3)N[C@]3(C(=O)Nc4ccccc43)[C@@H]2C(=O)N1c1ccc(F)cc1	11	9	5.7*	0.15
O=C(Cn1ncc2c(=O)oc3ccccc3c21)N1CCC(N2CCCCC2)CC1	2	5	-2	-0.17
Cc1ccc(-c2noc(C3CCCN(S(=O)(=O)c4ccc5ccccc5c4)C3)n2)o1 (centres undefined)	-38	3	7.3*	0.12
O=C(NC(Cc1ccccc1)C(=O)O)/C(=C/c1ccco1)NC(=O)c1cccc(Br)c1 (centres undefined)	nt	nt	-1	0.87
Oc1c(C=C2N=c3ccccc3=N2)sc(=S)n1-c1ccc(F)cc1	nt	nt	9.2*	-0.24
CCn1cc(C(=O)O)c(=O)c2cc(F)c(N3CCN(C(=O)Nc4ccccc4)CC3)cc21	-22	11	-5	1.5
O=C(O)c1cccc(N2C(=O)C3CC=C(Cl)CC3C2=O)c1 (centres undefined)	-8	14	10*	0.32
Cc1ccc(NC(=O)COC(=O)Cc2ccsc2)cc1S(=O)(=O)N1CCOCC1	nt	nt	0	0.58
